Results from PubChem BioAssay.
“And” between values parts separate entries of the source, which are not always exact repeats. Equal values may be shown once. Records with an inconclusive call do not appear. The source made the active and inactive calls.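 How the source made its calls, unless noted: active means normalized viability below 100% at a tested concentration; inactive means the rest.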 Peptide text beside a SMILES is read from it.

Legend:
[1] = viability loss in pontine glioma line – cell-based, SU-DIPG-XXV, MIPE5.0, CellTiter-Glo, qHTS, dose response (AID 1347065; cut-off not given, nearly all actives have AC50 up to about 26 µM;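 further: cells exposed to compound for 48 hours before ATP readout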); details: CellTiter-Glo ATP luminescence
[2] = JHH-DIPG-1 glioma cell viability, MIPE5.0 library, CellTiter-Glo luminescence, qHTS (AID 1347067; cut-off not given, nearly all actives have AC50 up to about 26 µM;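 further: cells exposed to compound for 48 hours before readout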); details: JHH-DIPG-1 glioma viability, CellTiter-Glo ATP luminescence
[3] = SU-DIPG-XXV glioma cell viability, MIPE5.0 library, qHTS (AID 1347068; cut-off not given, nearly all actives have IC50 up to about 30 µM)
[4] = phospholipid biosynthesis inhibitors in animal cells, primary screen, cell-based, LOPAC library, screen 4 (AID 1347384; call rule not given here); details: phospholipid biosynthesis inhibition screen, at 10 µM
[5] = survival rescue of mitochondrial mutant cells in low glucose, primary screen, MELAS cybrids, Rieske KO mouse fibroblasts, CellTiter-Glo (AID 1508586;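 active means mean z-score across replicates of 1.96 or higher in either the MELAS or the Rieske mutant cell line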;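 further: z relative to plate mean and SD of compound and empty wells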)
[6] = molecular target: NAD(+) hydrolase SARM1 (Homo sapiens) (UniProt Q6SZW1); assay: SARM1 TIR NADase inhibitors, cell lysate, NAD-Glo luminescence (AID 1508614;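 active means compound whose remaining NAD level is above about 45 nM, limit read from the data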); details: SAM-TIR HEK293T lysate NADase, at 1 µM, stronger effect = higher value
[7] = molecular target: Mitogen-activated protein kinase 7 (Homo sapiens) (UniProt Q13164); assay: ERK5 transactivation activators in reporter cells, primary screen, cell-based, HTS (AID 1508626;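 active means luciferase signal above three times the same-plate solvent-only control wells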;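 further: luciferase driven by Gal4-ERK5 fusion binding five Gal4 sites before minimal TATA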); details: HeLa Gal4-ERK5 transactivation, 18 h, at 5 µM, stronger effect = higher value
[8] = viability rescue of complex I mutant cybrids, primary screen, cell-based, galactose medium, ATP luminescence (AID 1645843;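 active means z-score of at least 1.8 in each of two replicates, scored against plate mean and spread of sample wells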;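 further: positive z means more ATP and so rescue of galactose-driven cybrid death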); details: complex I mutant cybrid cells, 72 h, stronger effect = higher value
[9] = SU-DIPG-VI glioma cell viability, MIPE4.0 library, CellTiter-Glo luminescence, qHTS (AID 1347066; cut-off not given, nearly all actives have AC50 up to about 30 µM;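 further: cells exposed to compound for 48 hours before readout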); details: CellTiter-Glo ATP luminescence
[10] = sensitizers of A549 cells to miR-34 induction, primary screen, imaging, A549 dox-inducible miR-34, nuclei and caspase counts (AID 1347080;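 active means compounds whose cell count with miR-34 switched on is under 0.7 times the count with it off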); details: A549 miR-34 inducible, Hoechst nuclei count, 48 h
[11] = modifiers of HSF1 nuclear foci, imaging, Selleck Cancer Library (AID 1347162; in the data active means plate-normalised HSF1 focus index below about 0.46); details: human cells, at 10 µM; SSMD: measured here: HSF1 foci SSMD mean; cell count: measured here: cell number; plate-normalised HSF1 focus index: stronger effect = lower value
[12] = ovarian cancer cell viability with rucaparib, profiling panel, oncology-focused library, rucaparib conditional (AID 1508598); details: patient-derived ovarian cancer cells, CellTiter-Glo viability, 144 h, stronger effect = lower value
[13] = MELAS cybrid survival, CellTiter-Glo 48 h, stronger effect = higher value
[14] = Rieske KO mouse fibroblast survival, CellTiter-Glo 72 h
[15] = stronger effect = lower value, cell number ratio, induced over uninduced
[16] = measured here: relative caspase fold change +Dox/-Dox
[17] = measured here: total cells with miR-34 induction, stronger effect = lower value
[18] = measured here: total cells without miR-34 induction

Sequence of NAD(+) hydrolase SARM1 (Homo sapiens) (Q6SZW1 whole entry, looked up, the tested form may be a part): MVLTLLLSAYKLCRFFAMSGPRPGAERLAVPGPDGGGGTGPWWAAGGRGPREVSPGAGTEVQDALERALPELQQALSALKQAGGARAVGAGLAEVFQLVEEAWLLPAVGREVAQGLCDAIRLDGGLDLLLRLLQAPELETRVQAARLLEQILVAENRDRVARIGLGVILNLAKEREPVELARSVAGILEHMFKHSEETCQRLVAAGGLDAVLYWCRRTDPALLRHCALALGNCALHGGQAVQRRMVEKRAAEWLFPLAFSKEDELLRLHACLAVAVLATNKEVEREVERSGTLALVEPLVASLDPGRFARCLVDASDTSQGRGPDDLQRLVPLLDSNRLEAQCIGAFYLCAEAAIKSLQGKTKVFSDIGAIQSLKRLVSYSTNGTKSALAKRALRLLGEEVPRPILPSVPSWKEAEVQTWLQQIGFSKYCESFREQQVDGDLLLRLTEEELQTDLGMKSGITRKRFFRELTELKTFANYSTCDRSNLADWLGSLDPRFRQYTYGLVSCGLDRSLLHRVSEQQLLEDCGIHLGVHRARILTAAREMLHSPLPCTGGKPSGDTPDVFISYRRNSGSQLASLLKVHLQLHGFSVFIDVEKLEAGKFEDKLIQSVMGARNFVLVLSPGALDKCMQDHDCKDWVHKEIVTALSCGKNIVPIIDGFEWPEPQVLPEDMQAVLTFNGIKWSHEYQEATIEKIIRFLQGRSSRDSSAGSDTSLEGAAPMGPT
Sequence of Mitogen-activated protein kinase 7 (Homo sapiens) (Q13164 whole entry, looked up, the tested form may be a part): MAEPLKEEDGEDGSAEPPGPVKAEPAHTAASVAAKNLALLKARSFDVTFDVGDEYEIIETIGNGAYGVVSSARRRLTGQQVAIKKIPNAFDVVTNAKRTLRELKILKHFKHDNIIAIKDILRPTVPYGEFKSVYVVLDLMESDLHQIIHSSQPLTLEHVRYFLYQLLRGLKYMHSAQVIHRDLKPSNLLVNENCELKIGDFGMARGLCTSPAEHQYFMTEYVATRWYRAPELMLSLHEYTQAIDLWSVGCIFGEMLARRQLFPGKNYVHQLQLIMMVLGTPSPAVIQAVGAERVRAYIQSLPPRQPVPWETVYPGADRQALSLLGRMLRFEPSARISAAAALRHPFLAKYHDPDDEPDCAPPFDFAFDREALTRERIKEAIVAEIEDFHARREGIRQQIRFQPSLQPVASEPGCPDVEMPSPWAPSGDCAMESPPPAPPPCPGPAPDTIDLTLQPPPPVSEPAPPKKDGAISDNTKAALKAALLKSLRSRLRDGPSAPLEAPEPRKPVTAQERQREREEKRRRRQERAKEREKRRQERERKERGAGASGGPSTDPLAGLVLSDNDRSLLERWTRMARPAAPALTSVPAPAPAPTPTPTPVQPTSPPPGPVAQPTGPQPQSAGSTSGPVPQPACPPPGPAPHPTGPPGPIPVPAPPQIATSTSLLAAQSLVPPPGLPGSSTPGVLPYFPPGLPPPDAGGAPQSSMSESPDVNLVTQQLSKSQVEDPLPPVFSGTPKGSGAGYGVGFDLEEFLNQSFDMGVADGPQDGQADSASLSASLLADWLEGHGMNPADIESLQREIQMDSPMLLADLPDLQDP

NCCCCCC(=O)O
outcome [1]: inactive
outcome [2]: inactive
outcome [3]: inactive
outcome [4]: inactive
z-score [5, 13]: -0.274 (inactive) and -0.333 (inactive)
z-score [5, 14]: -0.165 and -1.21
remaining NAD [6]: 10 nM (inactive)
luciferase signal [7]: 40 AU (inactive)
z-score [8]: 1.05 (inactive)

COc1ccccc1N1CCN(CC(O)COc2cccc3ccccc23)CC1 (stereo not given)
outcome [9]: inactive
outcome [2]: inactive
outcome [3]: inactive
outcome [4]: inactive
remaining NAD [6]: 10 nM (inactive)

COc1ccc2[nH]cc(CCNC(C)=O)c2c1
outcome [9]: inactive
outcome [2]: inactive
outcome [3]: inactive
outcome [4]: inactive
z-score [5, 13]: -0.429 (inactive) and 0.313 (inactive) and -0.146 (inactive)
z-score [5, 14]: -0.494 and 0.0961 and -0.273
luciferase signal [7]: 68 AU (inactive)
z-score [8]: 0.52 (inactive) and 0.205 (inactive) and 0.655 (inactive)

COC(=O)[C@H](Cc1ccccc1)NC(=O)[C@@H](N)CC(=O)O (H-Asp-Phe-OMe)
outcome [9]: inactive
outcome [2]: inactive
fold change [10, 15]: 0.869 (inactive)
fold change [10, 16]: 2.93
cell count [10, 17]: 11000
cell count [10, 18]: 12600
remaining NAD [6]: 10 nM (inactive)
luciferase signal [7]: 36 AU (inactive)

CNC[C@H](O)[C@@H](O)[C@H](O)[C@H](O)CO
outcome [9]: inactive
outcome [2]: inactive
outcome [3]: inactive
fold change [10, 15]: 0.909 (inactive)
fold change [10, 16]: 1.1
cell count [10, 17]: 9480
cell count [10, 18]: 10400
z-score [5, 13]: 0.108 (inactive) and -0.495 (inactive)
z-score [5, 14]: -0.764 and -1.1
remaining NAD [6]: 10 nM (inactive)
z-score [8]: 0.835 (inactive)

Nc1nc(N)nc(-c2cc(Cl)ccc2Cl)n1
outcome [9]: inactive
outcome [2]: inactive
outcome [3]: inactive
z-score [5, 13]: -0.19 (inactive) and -0.868 (inactive) and 0.283 (inactive)
z-score [5, 14]: 0.166 and -0.512 and 0.352
remaining NAD [6]: 10 nM (inactive)
z-score [8]: 0.88 (inactive) and -0.09 (inactive) and 0.54 (inactive)

CC1=CC(=O)c2ccccc2C1=O
AC50 [9]: 8330 nM (active)
AC50 [2]: 33200 nM (active)
outcome [3]: inactive
fold change [10, 15]: 1.24 (inactive) and 1.04 (inactive) and 1.27 (inactive)
fold change [10, 16]: 0.813 and 0.493 and 0.646
cell count [10, 17]: 1500 and 4940 and 494
cell count [10, 18]: 1210 and 4760 and 388
z-score [5, 13]: -0.194 (inactive)
z-score [5, 14]: -1.25
remaining NAD [6]: 10 nM (inactive)
luciferase signal [7]: 128 AU (inactive)

CCCOc1ccc2nc(NC(=O)OC)[nH]c2c1
AC50 [1]: 235 nM (active)
AC50 [2]: 295 nM (active)
fold change [10, 15]: 1.06 (inactive) and 1 (inactive)
fold change [10, 16]: 1.87 and 1.28
cell count [10, 17]: 2370 and 1800
cell count [10, 18]: 2250 and 1790
z-score [5, 13]: -1.88 (inactive) and -2.12 (inactive)
z-score [5, 14]: -0.332 and 1.54
remaining NAD [6]: 10 nM (inactive)
luciferase signal [7]: 40 AU (inactive)
z-score [8]: -1.72 (inactive)

C[C@H]1O[C@@H](n2cc(F)c(=O)[nH]c2=O)[C@H](O)[C@@H]1O
outcome [9]: inactive
outcome [2]: inactive
outcome [3]: inactive
fold change [10, 15]: 1.04 (inactive) and 0.788 (inactive)
fold change [10, 16]: 0.632 and 1.14
cell count [10, 17]: 3620 and 3400
cell count [10, 18]: 3490 and 4310
outcome [4]: inactive
z-score [5, 13]: 0.0159 (inactive)
z-score [5, 14]: -0.832
remaining NAD [6]: 10 nM (inactive)
z-score [8]: 0.64 (inactive) and -0.08 (inactive)

CCCCc1ccc2nc(NC(=O)OC)[nH]c2c1
AC50 [1]: 118 nM (active)
AC50 [2]: 332 nM (active)
fold change [10, 15]: 1.15 (inactive)
fold change [10, 16]: 0.509
cell count [10, 17]: 1770
cell count [10, 18]: 1530
z-score [5, 13]: -2.16 (inactive)
z-score [5, 14]: 0.696

CCc1c2c(nc3ccc(OC(=O)N4CCC(N5CCCCC5)CC4)cc13)-c1cc3c(c(=O)n1C2)COC(=O)[C@]3(O)CC
outcome [9]: inactive
AC50 [2]: 23500 nM (active)
fold change [10, 15]: 0.732 (inactive) and 1.02 (inactive) and 1.1 (inactive)
fold change [10, 16]: 1.79 and 1.27 and 1.62
cell count [10, 17]: 1660 and 2170 and 2350
cell count [10, 18]: 2270 and 2120 and 2140
SSMD [11]: -0.515
cell count [11]: 7510
plate-normalised HSF1 focus index [11]: 0.983 (inactive)
z-score [5, 13]: -0.914 (inactive) and -2.14 (inactive)
z-score [5, 14]: -0.882 and -1.55
viability ([12]; at 0.000305 µM, OCI-C5x cells, with rucaparib 10 µM, 100% = cells with rucaparib alone): 118% (inactive)
viability ([12]; at 0.000305 µM, OCI-C5x cells, without rucaparib): 117% (inactive)
viability ([12]; at 0.000305 µM, OCI-P5x cells, with rucaparib 20 µM, 100% = cells with rucaparib alone): 102% (inactive)
viability ([12]; at 0.000305 µM, OCI-P5x cells, without rucaparib): 105% (inactive)
viability ([12]; at 0.00122 µM, OCI-C5x cells, with rucaparib 10 µM, 100% = cells with rucaparib alone): 121% (inactive)
viability ([12]; at 0.00122 µM, OCI-C5x cells, without rucaparib): 124% (inactive)
viability ([12]; at 0.00122 µM, OCI-P5x cells, with rucaparib 20 µM, 100% = cells with rucaparib alone): 104% (inactive)
viability ([12]; at 0.00122 µM, OCI-P5x cells, without rucaparib): 105% (inactive)
viability ([12]; at 0.00488 µM, OCI-C5x cells, with rucaparib 10 µM, 100% = cells with rucaparib alone): 107% (inactive)
viability ([12]; at 0.00488 µM, OCI-C5x cells, without rucaparib): 112% (inactive)
viability ([12]; at 0.00488 µM, OCI-P5x cells, with rucaparib 20 µM, 100% = cells with rucaparib alone): 108% (inactive)
viability ([12]; at 0.00488 µM, OCI-P5x cells, without rucaparib): 106% (inactive)
viability ([12]; at 0.0195 µM, OCI-C5x cells, with rucaparib 10 µM, 100% = cells with rucaparib alone): 115% (inactive)
viability ([12]; at 0.0195 µM, OCI-C5x cells, without rucaparib): 124% (inactive)
viability ([12]; at 0.0195 µM, OCI-P5x cells, with rucaparib 20 µM, 100% = cells with rucaparib alone): 101% (inactive)
viability ([12]; at 0.0195 µM, OCI-P5x cells, without rucaparib): 105% (inactive)
viability ([12]; at 0.0781 µM, OCI-C5x cells, with rucaparib 10 µM, 100% = cells with rucaparib alone): 115% (inactive)
viability ([12]; at 0.0781 µM, OCI-C5x cells, without rucaparib): 109% (inactive)
viability ([12]; at 0.0781 µM, OCI-P5x cells, with rucaparib 20 µM, 100% = cells with rucaparib alone): 89.3% (active)
viability ([12]; at 0.0781 µM, OCI-P5x cells, without rucaparib): 102% (inactive)
viability ([12]; at 0.313 µM, OCI-C5x cells, with rucaparib 10 µM, 100% = cells with rucaparib alone): 94% (active)
viability ([12]; at 0.313 µM, OCI-C5x cells, without rucaparib): 106% (inactive)
viability ([12]; at 0.313 µM, OCI-P5x cells, with rucaparib 20 µM, 100% = cells with rucaparib alone): 81.1% (active)
viability ([12]; at 0.313 µM, OCI-P5x cells, without rucaparib): 89.6% (active)
viability ([12]; at 1.25 µM, OCI-C5x cells, with rucaparib 10 µM, 100% = cells with rucaparib alone): 70.2% (active)
viability ([12]; at 1.25 µM, OCI-C5x cells, without rucaparib): 87% (active)
viability ([12]; at 1.25 µM, OCI-P5x cells, with rucaparib 20 µM, 100% = cells with rucaparib alone): 64.9% (active)
viability ([12]; at 1.25 µM, OCI-P5x cells, without rucaparib): 57.1% (active)
viability ([12]; at 5 µM, OCI-C5x cells, with rucaparib 10 µM, 100% = cells with rucaparib alone): 50.5% (active)
viability ([12]; at 5 µM, OCI-C5x cells, without rucaparib): 36.9% (active)
viability ([12]; at 5 µM, OCI-P5x cells, with rucaparib 20 µM, 100% = cells with rucaparib alone): 34.4% (active)
viability ([12]; at 5 µM, OCI-P5x cells, without rucaparib): 21.1% (active)
remaining NAD [6]: 10 nM (inactive)
z-score [8]: -1.4 (inactive) and -0.58 (inactive)
